From PubChem BioAssay (NCATS)
Several values for one entry are separate records, joined by “and”; a condition that tells them apart may be missing. Equal entries are not always repeated. Inconclusive results are not listed. A call without a number means that no potency is given here. Activity calls are given as the source filed them. Unless noted, calls come from the whole dose curve; as a rule, active = well fitted curve in the direction sought with a large enough effect; inconclusive = small, poorly fitted or top-dose-only effect, or another doubt; inactive = no such curve, though single readings can be large; an effect the other way counts as inactive or inconclusive.

Columns and labels:
[1] = target: Voltage-gated inwardly rectifying potassium channel KCNH2 (Homo sapiens) (UniProt Q12809); assay: qHTS Assay for Small Molecule Inhibitors of the Human hERG Channel Activity (AID 588834);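 note: lower thallium flux fluorescence means stronger hERG block; nearly all actives have a fitted effect of over 50% in size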; note: potency is the fitted concentration of half-maximal effect
In short: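 Blockade is seen as reduced FluxOR thallium-flux fluorescence in U2OS cells expressing hERG from a BacMam construct, in Opti-MEM with 2% FCS. Concentration-response data fitted to the Hill equation for AC50.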

[2] = target: Luciferin 4-monooxygenase (Photinus pyralis) (UniProt P08659); assay: Biochemical firefly luciferase enzyme assay for NPC (AID 624030);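 note: purified P. pyralis luciferase at 10 nM with luciferin and ATP substrate; series mostly up to about 59 µM; nearly all actives have a fitted effect of over 70% in size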
In short: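 Purified P. pyralis luciferase at 10 nM in 50 mM Tris Acetate (final), luminescence read within 5 minutes of enzyme addition to compounds. Activity normalised to PTC124 versus DMSO; concentration-response curves classed by r2, magnitude and activity.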

[3] = target: Glutaminase kidney isoform, mitochondrial (Homo sapiens) (UniProt O94925); assay: qHTS for Inhibitors of Glutaminase (GLS): LOPAC Validation (AID 624146);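 note: glutamate product detected by oxidase and peroxidase coupled Amplex red fluorescence gain; series mostly up to about 46 µM; nearly all actives have a fitted effect of over 60% in size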
In short: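 Coupled fluorescence readout: glutamate oxidase/HRP/Amplex Red detect glutamate formed by hKGA from L-glutamine (1 mM solution added). Buffer 45 mM KH2PO4 pH 8.2, 0.02% Tween-20; reads at t0 and 30 min RT.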

[4] = qHTS of Trypanosoma Brucei Inhibitors: LOPAC Validation (AID 624147)
In short: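 Readout: single end-point luminescence (Kinase-Glo Plus, 10 min). Reaction conditions were TbPYK/substrate plus 130 uM ADP, 45 min at RT, pH 7.2 TEA buffer. No-enzyme wells served as controls, and data were normalized before concentration-response fitting.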

[5] = HTS Assay for Allosteric Antagonists of the Human D2 Dopamine Receptor: Hit Validation in HTRF (AID 624455);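 note: stable D1 dopamine receptor cell line scored for blocking the D1 response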
In short: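 Signal from an HTRF read-out in D1-expressing stable cells gave hit activity as inhibition of the D1 response.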

[6] = qHTS assay for small molecule agonists of retinoid X receptor alpha signaling (AID 588544; calls by dose curve); settings: HEK293T RXRa-UAS-bla, beta-lactamase reporter, 18 h; 530 nm emission
[7] = target: Retinoic acid receptor RXR-alpha (Homo sapiens) (UniProt P19793); assay: as above
[8] = qHTS assay for small molecule antagonists of retinoid X receptor alpha signaling (AID 588546; active = well fitted inhibition curve with a large enough effect in the signal ratio, with a control signal flat, not every such curve was filed as active; the % refers to the signal ratio;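 note: cells stimulated with 9-cis-retinoic acid as agonist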); settings: HEK293T RXRa-UAS-bla, beta-lactamase ratio, antagonist mode; measured here: W530 green channel, cytotoxicity proxy
In short: (§1)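 Beta-lactamase reporter inhibition, read as CCF4 fluorescence ratio (ex 405, em 460/530 nm) after 2 h at RT. HEK293T UAS-bla cells, 2500/well, were stimulated with 9-cis-RA at 500 or 100 nM final alongside test compound for 18 h at 37 C.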

[9] = target: Retinoic acid receptor RXR-alpha (Homo sapiens) (UniProt P19793); assay: as above; settings: HEK293T RXRa-UAS-bla, beta-lactamase ratio, antagonist mode
In short: as §1

[10] = S16 Schwann cell viability assay (CellTiter-Glo assay) (AID 624031); note: potency is the fitted concentration of half-maximal effect; nearly all actives have a fitted effect of over 70% in size
In short: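 Parental S16 cells, 24 h compound, 37 °C. ATP-luminescence viability; DMSO = 0% activity, empty wells as reference; curves classified by fit quality and efficacy.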

[11] = qHTS assay for small molecule activators of the p53 signaling pathway (AID 651743; active = well fitted activation curve with a large enough effect in the signal ratio, not every such curve was filed as active; the % refers to the signal ratio; note: series mostly up to about 92 µM); settings: HCT-116 p53RE-bla, beta-lactamase FRET ratio, 16 h; activation: stronger effect = higher value
In short: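 HCT-116 p53RE-bla, 4,000 cells/well; 5 h settle; cpd/DMSO 16 h, 37 C; LiveBLAzer B/G 2 h RT; fluorescence intensity.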

[12] = target: Thyroid hormone receptor beta (Homo sapiens) (UniProt P10828); assay: qHTS assay for small molecule agonists of thyroid hormone receptor beta signaling (AID 588545; calls by dose curve)
In short: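 Cells (2500/well) were seeded, incubated 4 hrs at 37 C, dosed with a compound series, incubated 18 hrs, loaded with CCF4 dye for 2 hrs at RT, then read for fluorescence. Data were scaled between DMSO (0%) and 10 nM T3 (100%).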

[13] = target: Thyroid hormone receptor beta (Homo sapiens) (UniProt P10828); assay: qHTS assay for small molecule antagonists of thyroid hormone receptor beta signaling (AID 588547; active = well fitted inhibition curve with a large enough effect in the signal ratio, with a control signal flat, not every such curve was filed as active; the % refers to the signal ratio;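 note: cells stimulated with 0.4 nM T3 agonist during compound exposure; series mostly up to about 77 µM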); settings: TR-UAS-bla HEK293, beta-lactamase ratio, antagonist mode, 18 h
In short: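 TR-UAS-bla GripTite HEK293 cells in 2% charcoal/dextran FBS medium; compounds 0.59 nM to 92 uM with T3 at 0.4nM final, 18 h at 37 C. Beta-lactamase read by CCF4 fluorescence (460/530 nm); Hill fits gave IC50 and efficacy.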

[14] = qHTS assay for small molecule agonists of the antioxidant response element (ARE) signaling pathway (AID 651741; active = well fitted activation curve with a large enough effect in the signal ratio; the % refers to the signal ratio; note: potency is the fitted concentration of half-maximal effect)
In short: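 HepG2 ARE-bla cells plated at 2,000 cells/well and incubated 5 h at 37 C/5% CO2 received 23 nL compound in DMSO. After 16 h at 37 C, LiveBLAzer B/G FRET substrate was applied for 2 h at room temperature and fluorescence read.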

[15] = S16 Schwann cell PMP22 intronic element firefly luciferase assay (AID 624032); note: nearly all actives have a fitted effect of over 30% in size; note: potency is the fitted concentration of half-maximal effect
In short: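 Rat S16 Schwann cells stably carrying firefly luciferase driven by a PMP22 intronic element, in 10% FBS, treated 24 h at 37 C. ONE-Glo luminescence normalized to PTC124 control and DMSO (0%); curves classed by r2, magnitude and activity.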

[16] = S16 Schwann cell PMP22 intronic element beta-lactamase assay (AID 624044; calls by dose curve; note: nearly all actives have a fitted effect of over 15% in size)
In short: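 Rat S16 Schwann cells with beta-Lac driven by a PMP22 intronic element, compound-treated 24 h at 37 °C. LiveBLAzer FRET B/G read: 460 nm normalized to potassium clavulanate vs DMSO; 535 nm FRET as viability; concentration-effect curves classified.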

Sequence of Thyroid hormone receptor beta (Homo sapiens) (P10828 whole entry, looked up): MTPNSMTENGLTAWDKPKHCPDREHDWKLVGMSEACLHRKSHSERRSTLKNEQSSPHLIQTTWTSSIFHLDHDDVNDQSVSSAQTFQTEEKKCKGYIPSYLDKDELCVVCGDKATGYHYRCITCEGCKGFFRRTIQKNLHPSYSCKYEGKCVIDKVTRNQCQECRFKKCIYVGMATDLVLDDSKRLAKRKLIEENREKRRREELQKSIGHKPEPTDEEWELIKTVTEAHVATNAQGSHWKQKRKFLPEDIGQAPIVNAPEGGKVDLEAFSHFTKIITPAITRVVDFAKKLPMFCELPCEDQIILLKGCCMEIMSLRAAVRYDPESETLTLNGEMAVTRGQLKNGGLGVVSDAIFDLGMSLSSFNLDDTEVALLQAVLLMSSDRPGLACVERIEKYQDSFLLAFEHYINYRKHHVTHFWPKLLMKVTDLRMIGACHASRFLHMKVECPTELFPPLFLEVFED
Sequence of Glutaminase kidney isoform, mitochondrial (Homo sapiens) (O94925 whole entry, looked up, canonical isoform): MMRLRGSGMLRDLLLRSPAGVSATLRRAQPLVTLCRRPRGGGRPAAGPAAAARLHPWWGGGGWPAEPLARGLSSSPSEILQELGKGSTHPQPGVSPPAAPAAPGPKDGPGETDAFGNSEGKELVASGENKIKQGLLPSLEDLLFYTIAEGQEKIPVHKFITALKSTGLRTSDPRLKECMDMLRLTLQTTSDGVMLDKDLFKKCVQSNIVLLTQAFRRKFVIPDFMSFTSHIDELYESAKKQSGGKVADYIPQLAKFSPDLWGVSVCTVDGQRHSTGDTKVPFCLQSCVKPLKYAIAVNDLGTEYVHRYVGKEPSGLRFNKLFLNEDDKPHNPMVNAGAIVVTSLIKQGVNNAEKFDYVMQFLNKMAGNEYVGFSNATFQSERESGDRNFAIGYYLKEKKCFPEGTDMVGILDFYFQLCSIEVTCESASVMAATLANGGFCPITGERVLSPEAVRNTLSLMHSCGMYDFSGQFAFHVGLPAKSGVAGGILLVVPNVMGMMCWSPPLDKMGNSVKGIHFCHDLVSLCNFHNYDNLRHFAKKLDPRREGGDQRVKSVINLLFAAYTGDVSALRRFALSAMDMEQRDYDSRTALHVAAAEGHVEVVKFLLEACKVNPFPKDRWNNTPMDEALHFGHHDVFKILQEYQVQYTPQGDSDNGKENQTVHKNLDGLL
Sequence of Voltage-gated inwardly rectifying potassium channel KCNH2 (Homo sapiens) (Q12809 whole entry, looked up): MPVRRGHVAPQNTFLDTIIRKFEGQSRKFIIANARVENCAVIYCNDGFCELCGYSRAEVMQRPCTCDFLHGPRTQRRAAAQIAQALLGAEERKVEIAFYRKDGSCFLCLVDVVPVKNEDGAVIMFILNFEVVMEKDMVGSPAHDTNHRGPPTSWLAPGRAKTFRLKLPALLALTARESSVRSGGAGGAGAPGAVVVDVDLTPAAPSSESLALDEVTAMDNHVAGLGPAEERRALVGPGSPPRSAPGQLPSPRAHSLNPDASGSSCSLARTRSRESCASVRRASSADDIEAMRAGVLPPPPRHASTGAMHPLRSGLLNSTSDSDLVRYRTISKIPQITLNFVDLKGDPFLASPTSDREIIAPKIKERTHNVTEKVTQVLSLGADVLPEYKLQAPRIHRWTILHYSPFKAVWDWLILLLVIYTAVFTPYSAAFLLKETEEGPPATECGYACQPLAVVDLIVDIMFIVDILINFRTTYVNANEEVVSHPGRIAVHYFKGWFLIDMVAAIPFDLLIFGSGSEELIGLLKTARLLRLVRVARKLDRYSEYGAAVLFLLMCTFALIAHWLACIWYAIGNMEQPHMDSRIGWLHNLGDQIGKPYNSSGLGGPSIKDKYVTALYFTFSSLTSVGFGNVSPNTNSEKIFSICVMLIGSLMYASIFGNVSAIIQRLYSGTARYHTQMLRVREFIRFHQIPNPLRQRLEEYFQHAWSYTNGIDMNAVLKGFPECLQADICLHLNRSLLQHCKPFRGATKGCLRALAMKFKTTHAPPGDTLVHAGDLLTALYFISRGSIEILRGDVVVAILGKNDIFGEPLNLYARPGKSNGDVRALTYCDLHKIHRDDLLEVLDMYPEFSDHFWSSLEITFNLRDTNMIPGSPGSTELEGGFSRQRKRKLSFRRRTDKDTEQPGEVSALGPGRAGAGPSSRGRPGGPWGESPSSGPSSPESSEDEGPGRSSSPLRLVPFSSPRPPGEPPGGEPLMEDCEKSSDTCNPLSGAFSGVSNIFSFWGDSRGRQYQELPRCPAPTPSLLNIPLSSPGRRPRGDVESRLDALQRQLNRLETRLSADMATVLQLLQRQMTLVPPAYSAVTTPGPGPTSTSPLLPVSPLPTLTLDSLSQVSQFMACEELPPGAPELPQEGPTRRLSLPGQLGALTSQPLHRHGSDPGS
Sequence of Retinoic acid receptor RXR-alpha (Homo sapiens) (P19793 whole entry, looked up): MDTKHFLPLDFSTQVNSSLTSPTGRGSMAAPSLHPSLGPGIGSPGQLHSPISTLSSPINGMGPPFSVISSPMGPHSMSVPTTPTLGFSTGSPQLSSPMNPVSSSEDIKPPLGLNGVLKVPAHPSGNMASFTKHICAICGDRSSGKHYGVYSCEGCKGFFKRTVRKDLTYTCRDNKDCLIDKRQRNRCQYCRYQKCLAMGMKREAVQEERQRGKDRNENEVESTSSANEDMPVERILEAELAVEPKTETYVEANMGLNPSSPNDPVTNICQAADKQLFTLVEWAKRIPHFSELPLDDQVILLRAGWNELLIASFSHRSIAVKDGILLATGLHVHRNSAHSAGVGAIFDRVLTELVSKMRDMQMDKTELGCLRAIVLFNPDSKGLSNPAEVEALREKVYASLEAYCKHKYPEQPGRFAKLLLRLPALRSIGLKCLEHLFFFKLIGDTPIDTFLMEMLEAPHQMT
Sequence of Luciferin 4-monooxygenase (Photinus pyralis) (P08659 whole entry, looked up): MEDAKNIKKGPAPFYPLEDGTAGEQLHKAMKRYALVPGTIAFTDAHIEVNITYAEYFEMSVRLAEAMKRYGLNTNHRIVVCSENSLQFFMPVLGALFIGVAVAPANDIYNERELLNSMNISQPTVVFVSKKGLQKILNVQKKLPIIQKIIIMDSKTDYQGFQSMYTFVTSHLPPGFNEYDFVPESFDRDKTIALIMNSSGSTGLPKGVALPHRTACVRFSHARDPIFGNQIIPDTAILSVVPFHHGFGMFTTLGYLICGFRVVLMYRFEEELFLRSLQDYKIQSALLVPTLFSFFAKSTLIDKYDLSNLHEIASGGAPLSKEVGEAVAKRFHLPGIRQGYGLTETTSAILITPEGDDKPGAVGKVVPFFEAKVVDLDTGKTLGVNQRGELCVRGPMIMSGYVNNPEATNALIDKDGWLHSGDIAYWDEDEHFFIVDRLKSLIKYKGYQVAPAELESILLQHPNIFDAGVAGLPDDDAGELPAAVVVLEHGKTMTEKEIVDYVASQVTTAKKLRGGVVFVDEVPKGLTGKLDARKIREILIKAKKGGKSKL

In the case of NC(N)=NCCCCN=C(N)N, the Potency [1] is reported as “inactive”, the Potency [2] is reported as “inactive” and the Potency [3] is reported as “inactive”. The outcome [4] was “inactive” and the outcome [5] was “inactive”.
In the case of CCCCCCCCCCCCCCCC[n+]1ccccc1, the max response [6] is reported as 3.2%, the Potency [7] is reported as “inactive” and the max response [8] is reported as 11.3%. For the same compound, the max response [9] was -34.1% (inactive), the Potency [2] was “inactive” and the Potency [10] was 36.1 µM (active). The activation [11] was 2.82% (inactive).
In the case of OCCOCCN1CCN(C(c2ccccc2)c2ccc(Cl)cc2)CC1 (configuration not stated), the max response [6] is reported as 11.6%, the Potency [7] is reported as “inactive” and the outcome [12] is reported as “inactive”. For the same compound, the max response [8] was 2.38%, the max response [9] was -14.3% (inactive) and the activity change % (negative = inhibition) [13] was -10.5% (inactive). The Potency [2] was “inactive”, the Potency [14] was “inactive” and the activation [11] was -1.54% (inactive).
For OCc1c[nH]c2ccccc12, the max response [6] was 1.88%, the Potency [7] was “inactive” and the outcome [12] was “inactive”. For the same compound, the max response [8] was 2.29%, the max response [9] was -2.51% (inactive) and the activity change % (negative = inhibition) [13] was 13% (inactive). For the same compound, the Potency [1] was “inactive”, the Potency [14] was 66.8 µM (active) and the activation [11] was -1.58% (inactive).
In the case of CN1CCCN(C(c2ccccc2)c2ccc(Cl)cc2)CC1 (configuration not stated), the Potency [1] is reported as 8.91 µM (active), the Potency [2] is reported as “inactive” and the Potency [10] is reported as 32.2 µM (active). For the same compound, the Potency [15] was 28.7 µM (active) and the Potency [16] was “inactive”.
In the case of Oc1ccccc1, the max response [8] is reported as -7.3% and -10.8% and -13%, the max response [9] is reported as 17.6% (inactive) and -10.1% (inactive) and 2.32% (inactive) and the Potency [1] is reported as “inactive”. For the same compound, the Potency [2] was “inactive” and the activation [11] was -2.44% (inactive) and -1.24% (inactive) and 0.0138% (inactive).
With C=CC[N+]1([C@H]2C[C@H]3[C@@H]4CC[C@H]5C[C@H](OC(C)=O)[C@@H](N6CCCCC6)C[C@]5(C)[C@H]4CC[C@]3(C)[C@H]2OC(=O)CC)CCCCC1 the Potency [2] was “inactive”.
With C1N2CN3CN1CN(C2)C3 the Potency [2] was “inactive”.
In the case of NCC(=O)O, the Potency [2] is reported as “inactive”.
With Nc1c[n+](N2CCOCC2)no1 the Potency [2] was “inactive”.
In the case of O=C(COCCOCCOCC(=O)Nc1c(I)cc(I)c(C(=O)O)c1I)Nc1c(I)cc(I)c(C(=O)O)c1I, the Potency [2] is reported as “inactive”.
For O=C1NC(c2cccc([N+](=O)[O-])c2)=CCN1c1ccccc1O, the Potency [1] was “inactive”, the outcome [4] was “inactive” and the outcome [5] was “inactive”.
In the case of O=C(OCC1(COC(=O)c2cccnc2)CCCC(COC(=O)c2cccnc2)(COC(=O)c2cccnc2)C1O)c1cccnc1, the Potency [2] is reported as “inactive”.
With CC(C)(C)C(=O)OCOC(=O)C1N2C(=O)CC2S(=O)(=O)C1(C)C (configuration not stated) the Potency [2] was “inactive”.
For CC(C)(C)c1nnc(NS(=O)(=O)c2ccccc2)s1, the Potency [2] was “inactive”.
For COc1ccccc1N1CCN(CCN2C(=O)CC3(CCCC3)CC2=O)CC1, the Potency [1] was 1.12 µM (active), the Potency [3] was “inactive” and the outcome [4] was “inactive”. The outcome [5] was “inactive”.
With Cc1cccc(C)c1NC(=O)c1cc(S(N)(=O)=O)c(Cl)cc1O the Potency [2] was “inactive”.
In the case of O=S(=O)(O)c1ccc2nc(-c3ccccc3)[nH]c2c1, the Potency [1] is reported as “inactive”, the Potency [15] is reported as “inactive” and the Potency [16] is reported as “inactive”.
For CCN1CCN(c2cc(-c3ccc(F)cc3)c3c(n2)CCCCCC3)CC1, the Potency [2] was “inactive”.
In the case of Brc1ccc([C@H]2CN3CCSC3=N2)cc1, the Potency [1] is reported as 11.2 µM (active), the Potency [3] is reported as “inactive” and the outcome [4] is reported as “inactive”. For the same compound, the outcome [5] was “inactive”.
With OCc1cccnc1 the Potency [2] was “inactive”.
In the case of CCOC(=O)[C@H](CCc1ccccc1)N[C@@H](C)C(=O)N(CC(=O)O)C1Cc2ccccc2C1, the Potency [2] is reported as “inactive”.
With CCCCCC(=O)O[C@]1(C(C)=O)CC[C@H]2[C@@H]3CCC4=CC(=O)CC[C@]4(C)[C@H]3CC[C@@]21C the Potency [2] was “inactive”.
